Read-out in experiment [1]: Transforming growth factor beta 1 (TGFb1), TGFB1 (gene 7040)
In words: BSK_KF3CT_TGFb1: BioMAP Diversity Plus: KF3CT Assay for Transforming growth factor beta 1 (TGFb1) Biomarker Activity (AID 2283072). The following applies: primary human keratinocytes with fibroblasts; actives raise or lower the signal. The gist of the method: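 Human keratinocyte/foreskin fibroblast co-culture; TGF-b1 measured by ELISA 24 h after dosing, fitted bidirectionally versus DMSO. Cytotoxicity checked in parallel cultures by total protein (SRB staining, 560 nm).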

Read-out in experiment [2]: Matrix Metallopeptidase 9 (MMP9), MMP9 (gene 4318)
Briefly: BSK_KF3CT_MMP9: BioMAP Diversity Plus: KF3CT Assay for Matrix Metallopeptidase 9 (MMP9) Biomarker Activity (AID 2283074).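 As to AC50: MMP9 protein level quantified by ELISA in the co-culture.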 The settings on record: primary human keratinocytes with fibroblasts; actives raise or lower the signal. The gist of the method: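 Human keratinocyte and foreskin fibroblast co-culture exposed to chemicals for 24 h; MMP9 biomarker measured by ELISA, bidirectional fitting relative to DMSO; cytotoxicity tracked by SRB total protein staining in parallel cultures.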

Read-out in experiment [3]: urokinase plasminogen activator (uPA), PLAU (gene 5328)
Briefly: BSK_KF3CT_uPA: BioMAP Diversity Plus: KF3CT Assay for urokinase plasminogen activator (uPA) Biomarker Activity (AID 2283075). The following applies: primary human keratinocytes with fibroblasts; actives raise or lower the signal. An outline of the steps:
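Primary human keratinocyte/foreskin fibroblast co-culture exposed to chemical; uPA measured by ELISA at 24 h. Bidirectional fit versus DMSO, with parallel SRB total-protein staining for cytotoxicity.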

Read-out in experiment [4]: CD40, CD40 (gene 958)
Briefly: BSK_LPS_CD40: BioMAP Diversity Plus: LPS Assay for CD40 Biomarker Activity (AID 2283076). The following applies: primary human HUVEC with PBMC; actives raise or lower the signal. The gist of the method:
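ELISA readout of CD40 in HUVEC/PBMC co-culture (BSK_LPS system), 24 h post-dosing; bidirectional curve fit, DMSO baseline; parallel SRB total-protein staining for cytotoxicity.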

Read-out in experiment [5]: E-selectin (Homo sapiens) (UniProt P16581)
In words: BSK_LPS_Eselectin: BioMAP Diversity Plus: LPS Assay for Eselectin Biomarker Activity (AID 2283077). The settings on record: primary human HUVEC with PBMC; actives raise or lower the signal. An outline of the steps: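 ELISA readout of E-selectin, 24 h post-dose, HUVEC + PBMC co-culture (LPS system). Gain or loss of signal vs DMSO baseline, bidirectional fit.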

The nature of experiment [6]: BSK_LPS_SRB: Viability Assessment in the BioMAP Diversity Plus: LPS Assay (AID 2283079).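 Also: total protein by sulforhodamine B absorbance as a cytotoxicity measure; measured one day after compound addition; fitted in both directions against DMSO so loss or gain of signal counts.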 The following applies: primary human HUVEC with PBMC. The gist of the method: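 HUVEC + PBMC co-culture, LPS-stimulated; compound 24 h. 10% TCA fix, 0.1% SRB stain, A560. Bidirectional fit vs DMSO.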
Read-out in experiment [7]: Interleukin-1 alpha (IL1a), IL1A (gene 3552)
Briefly: BSK_LPS_IL1a: BioMAP Diversity Plus: LPS Assay for Interleukin-1 alpha (IL1a) Biomarker Activity (AID 2283080). The following applies: primary human HUVEC with PBMC; actives raise or lower the signal. The gist of the method:
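HUVEC/PBMC co-culture, LPS system; 24 h after dosing; IL-1a by ELISA; gain or loss of signal fitted bidirectionally vs DMSO baseline.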

Read-out in experiment [8]: Monocyte Chemoattractant Protein-1 (MCP1), CCL2 (gene 6347)
In words: BSK_LPS_MCP1: BioMAP Diversity Plus: LPS Assay for Monocyte Chemoattractant Protein-1 (MCP1) Biomarker Activity (AID 2283081). The following applies: primary human HUVEC with PBMC; actives raise or lower the signal. The gist of the method:
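ELISA read-out of MCP-1 after 24 h chemical dosing of a human umbilical vein endothelial cell/peripheral blood mononuclear cell co-culture stimulated with LPS. Gain or loss of signal fitted relative to DMSO controls.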

The nature of experiment [9]: BSK_LPS_PGE2: BioMAP Diversity Plus: LPS Assay for Prostaglandin E2 (PGE2) Biomarker Activity (AID 2283082). The following applies: primary human HUVEC with PBMC; actives raise or lower the signal. An outline of the steps:
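HUVEC plus human PBMC co-culture stimulated with LPS; secreted PGE2 quantified by ELISA 24 h after chemical dosing. Activity fitted bidirectionally against DMSO baseline; parallel SRB staining (0.1% SRB after 10% TCA fixation, 560 nm) flags overt cytotoxicity.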

Read-out in experiment [10]: Macrophage colony-stimulating factor (MCSF), CSF1 (gene 1435)
In words: BSK_LPS_MCSF: BioMAP Diversity Plus: LPS Assay for Macrophage colony-stimulating factor (MCSF) Biomarker Activity (AID 2283083). The following applies: primary human HUVEC with PBMC; actives raise or lower the signal. The gist of the method:
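HUVEC + PBMC co-culture (human primary), 24 h post-dose; M-CSF by ELISA; gain/loss of signal fitted bidirectionally vs DMSO baseline.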

Read-out in experiment [11]: Tissue Factor, F3 (gene 2152)
Briefly: BSK_LPS_TissueFactor: BioMAP Diversity Plus: LPS Assay for Tissue Factor Biomarker Activity (AID 2283084). The following applies: primary human HUVEC with PBMC; actives raise or lower the signal. An outline of the steps: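 HUVEC/PBMC co-culture, LPS-activated; CD142 ELISA read 24 h post-dose; bidirectional curve fit vs DMSO negative control.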

Read-out in experiment [12]: Tumor necrosis factor (Homo sapiens) (UniProt P01375)
In words: BSK_LPS_TNFa: BioMAP Diversity Plus: LPS Assay for Tumour Necrosis Factor alpha (TNFa) Biomarker Activity (AID 2283085). The following applies: primary human HUVEC with PBMC; actives raise or lower the signal. The gist of the method:
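Human umbilical vein endothelial cells co-cultured with PBMC and stimulated with LPS. TNFa was measured by ELISA 24 h after chemical dosing, fitted bidirectionally relative to DMSO.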

Read-out in experiment [13]: Vascular cell adhesion molecule 1 (VCAM1), VCAM1 (gene 7412)
Briefly: BSK_LPS_VCAM1: BioMAP Diversity Plus: LPS Assay for Vascular cell adhesion molecule 1 (VCAM1) Biomarker Activity (AID 2283086). The following applies: primary human HUVEC with PBMC; actives raise or lower the signal. The gist of the method:
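Human umbilical vein endothelial cells co-cultured with PBMC and stimulated with LPS; VCAM-1 measured by ELISA 24 h after dosing. Bidirectional curve fitting against DMSO baseline; cytotoxicity tracked in parallel by SRB total-protein staining.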

Read-out in experiment [14]: CD38, CD38 (gene 952)
In words: BSK_SAg_CD38: BioMAP Diversity Plus: SAg Assay for CD38 Biomarker Activity (AID 2283087). The settings on record: primary human HUVEC with PBMC; actives raise or lower the signal. The gist of the method: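 Human HUVEC plus PBMC co-culture stimulated with superantigen; CD38 measured by ELISA 24 h after chemical dosing. Fluorescence read-out, bidirectional fit against DMSO; cytotoxicity tracked in parallel by SRB and Alamar Blue.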

Read-out in experiment [15]: CD40, CD40 (gene 958)
Briefly: BSK_SAg_CD40: BioMAP Diversity Plus: SAg Assay for CD40 Biomarker Activity (AID 2283088). The following applies: primary human HUVEC with PBMC; actives raise or lower the signal. An outline of the steps:
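HUVEC/PBMC co-culture, 24 h post-dose; CD40 by ELISA, fluorescence intensity; bidirectional fit vs DMSO negative control.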

Read-out in experiment [16]: CD69, CD69 (gene 969)
Briefly: BSK_SAg_CD69: BioMAP Diversity Plus: SAg Assay for CD69 Biomarker Activity (AID 2283089). The settings on record: primary human HUVEC with PBMC; actives raise or lower the signal. An outline of the steps: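 ELISA, fluorescence read-out: CD69 on human umbilical vein endothelial cell + PBMC co-culture, 24 h post-dosing. Gain or loss of signal fitted bidirectionally against DMSO baseline.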

Read-out in experiment [17]: Monocyte Chemoattractant Protein-1 (MCP1), CCL2 (gene 6347)
In words: BSK_SAg_MCP1: BioMAP Diversity Plus: SAg Assay for Monocyte Chemoattractant Protein-1 (MCP1) Biomarker Activity (AID 2283090). The following applies: primary human HUVEC with PBMC; actives raise or lower the signal. The gist of the method:
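MCP-1 levels in the endothelial–PBMC SAg co-culture were quantified by ELISA at 24 h post-dosing; both increases and decreases versus DMSO scored. Cytotoxicity monitored by SRB total protein in parallel cultures.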

Read-out in experiment [18]: E-selectin (Homo sapiens) (UniProt P16581)
In words: BSK_SAg_Eselectin: BioMAP Diversity Plus: SAg Assay for Eselectin Biomarker Activity (AID 2283091). The settings on record: primary human HUVEC with PBMC; actives raise or lower the signal. An outline of the steps:
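E-selectin ELISA readout at 24 h post-dosing in human umbilical vein endothelial cell/PBMC co-culture; gain or loss of signal fitted relative to DMSO baseline.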

Read-out in experiment [19]: Interleukin-8 (IL8), CXCL8 (gene 3576)
Briefly: BSK_LPS_IL8: BioMAP Diversity Plus: LPS Assay for Interleukin-8 (IL8) Biomarker Activity (AID 2283078). The settings on record: primary human HUVEC with PBMC; actives raise or lower the signal. The gist of the method:
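HUVEC + PBMC co-culture, LPS-activated; test chemicals dosed, IL-8 read by ELISA at 24 h. Bidirectional curve fit vs DMSO baseline (gain or loss of signal).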

Calls of active or inactive are those of the source. The calls were made as follows: active = hit-call score of the fitted dose curve at least 0.9, where 1 is the maximum; inactive = score below 0.9.

E-selectin (Homo sapiens), sequence (P16581 whole entry, looked up): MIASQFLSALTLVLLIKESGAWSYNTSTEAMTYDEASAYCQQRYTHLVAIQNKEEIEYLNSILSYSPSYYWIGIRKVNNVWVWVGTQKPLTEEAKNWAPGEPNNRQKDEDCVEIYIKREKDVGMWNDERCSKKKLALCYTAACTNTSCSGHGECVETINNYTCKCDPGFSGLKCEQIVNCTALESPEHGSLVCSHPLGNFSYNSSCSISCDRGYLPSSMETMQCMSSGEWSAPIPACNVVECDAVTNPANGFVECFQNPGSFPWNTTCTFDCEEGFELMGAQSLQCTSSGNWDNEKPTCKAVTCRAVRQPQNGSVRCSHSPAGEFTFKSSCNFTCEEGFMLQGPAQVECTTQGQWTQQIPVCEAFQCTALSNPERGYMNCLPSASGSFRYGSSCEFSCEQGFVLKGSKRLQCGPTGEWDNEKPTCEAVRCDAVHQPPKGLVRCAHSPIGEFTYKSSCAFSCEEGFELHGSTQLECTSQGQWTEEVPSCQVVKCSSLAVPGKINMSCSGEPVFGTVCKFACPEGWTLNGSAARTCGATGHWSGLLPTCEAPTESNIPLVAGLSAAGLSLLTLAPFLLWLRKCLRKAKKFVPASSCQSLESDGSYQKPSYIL
Tumor necrosis factor (Homo sapiens), sequence (P01375 whole entry, looked up): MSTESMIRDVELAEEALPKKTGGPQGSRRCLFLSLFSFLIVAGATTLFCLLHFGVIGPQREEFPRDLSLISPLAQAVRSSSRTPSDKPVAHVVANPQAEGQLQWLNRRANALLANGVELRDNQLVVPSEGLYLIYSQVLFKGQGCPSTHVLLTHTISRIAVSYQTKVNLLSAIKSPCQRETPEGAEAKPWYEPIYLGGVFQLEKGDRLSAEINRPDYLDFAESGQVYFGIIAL

In the case of `CCN(CC)C(=O)c1cccc(C)c1`, the outcome in experiment [1], in [2], in experiment [3], in experiment [4], in experiment [5] and in experiment [6] was inactive. The outcome in experiment [7], in experiment [8], in [9], in experiment [10], in experiment [11] and in experiment [12] was inactive. In addition, the outcome in [13], in experiment [14], in [15], in experiment [16], in [17] and in experiment [18] was inactive.

Turning to `CCNc1nc(N)nc(Cl)n1`, the outcome in experiment [1], in experiment [2], in experiment [3], in experiment [4], in experiment [5] and in experiment [19] was inactive. In addition, the result in [6], in experiment [7], in experiment [8], in experiment [9], in experiment [10] and in [11] was inactive. The result in experiment [13], in experiment [14], in experiment [15], in experiment [16], in [17] and in experiment [18] was inactive. For the same molecule, the AC50 in experiment [12] is 14.3 µM (active).

`CCCCCOC(=O)COc1cc(N2C(=O)C3=C(CCCC3)C2=O)c(F)cc1Cl`: the outcome in experiment [1], in [3], in experiment [5], in [6], in [7] and in [8] was inactive. Besides, the result in experiment [9], in experiment [10], in [14], in experiment [16] and in experiment [17] was inactive. Also, the AC50 in experiment [2] was 20 µM (active); in experiment [4], 16 µM (active); in [11], 27.8 µM (active); in [13], 15 µM (active); in [15], 20 µM (active); in experiment [18], 15.8 µM (active).

These data come from PubChem BioAssay (EPA / NIEHS).
